SMILES strings stand for the structures. This is part of a sample that, as a whole, favours compounds with a hit. Of some 83,000 tested, about 20% had one in any assay.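 The test compound was applied at a single concentration to cells in 96-well plates for 48 hours, and percent growth was recorded.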 Unmarked numbers belong to inactive results. Activity calls are given as the source filed them. The calls were made as follows: active = growth percent below 10; inactive = the rest.

Here are results for 11 molecules from PubChem BioAssay (NCI).

This test concerns OVCAR-4 ovarian. As to the kind of experiment: NCI-60 one-dose screen, 48 h (100 = growth as untreated, 0 = no growth, -100 = all killed). As to conditions: 10 µM unless noted.
For the molecule `COc1ccc(-c2ccc3c4c(cccc24)C(=O)N(N2C(=O)c4cccc5cccc(c45)C2=O)C3=O)cc1`, the growth was 97.5%. As to `NS(=O)(=O)c1ccc(Nc2nc(N/N=C/c3ccc(C(F)(F)F)cc3)nc(Nc3ccccc3)n2)cc1`, the growth is 40.9%. Next, `COc1cc(CNC(=O)/C=C/c2ccccc2)ccc1OCC(=O)NO`: 108%; `NS(=O)(=O)c1ccc(Nc2nc(N/N=C/c3ccc(F)cc3)nc(Nc3ccccc3)n2)cc1`: 55.5%; `C=C1C(=O)O[C@@H]2C[C@@H](C)[C@H](OC)CC(=O)[C@](C)(OC(C)=O)C[C@H](OC(=O)/C(C)=C\C)[C@@H]12`: 82.3%. Next, `O=C(c1ccc(O)cc1)[C@@H]1[C@@H]2CCCN2[C@@]2(C(=O)N(C(=O)c3ccc(F)cc3)c3ccccc32)[C@H]1c1ccc(F)cc1`: 91.1%; `Cc1ccc(-n2cc(/C=C/C(=O)c3ccc(S(C)(=O)=O)cc3)c(-c3ccc(S(C)(=O)=O)cc3)n2)cc1`: 109%; `Cc1ccc(Cc2cnc(NC(=O)/C(C#N)=C/c3ccc(-c4ccc(Cl)cc4)o3)s2)cc1`: 94.6%. For `C=C(C)C(=O)O[C@H]1C[C@@]2(C)OC(=CC2=O)/C(C)=C\[C@H]2OC(=O)C(=C)[C@H]12`, the growth is 36.1%.

`CCN(CC)CCN1C(=O)c2c(c3c4cc(Br)ccc4[nH]c3c3ccc4ccccc4c23)C1=O`: the growth is 36.6%.

Take `Oc1ccc(CSc2nnc(-c3ccc(Oc4ccccc4)cc3)o2)c2cccnc12`: the growth is -36.5% (active).
